Laboratory results: PubChem BioAssay (EPA / NIEHS)
Records with an inconclusive call do not appear. Calls of active or inactive are those of the source. How the source made its calls, unless noted: active means hit-call score of the fitted dose curve at least 0.9, where 1 is the maximum; inactive means score below 0.9.

Target: Peroxisome proliferator-activated receptor gamma (Homo sapiens) (UniProt P37231)
Sequence (P37231 whole entry, looked up): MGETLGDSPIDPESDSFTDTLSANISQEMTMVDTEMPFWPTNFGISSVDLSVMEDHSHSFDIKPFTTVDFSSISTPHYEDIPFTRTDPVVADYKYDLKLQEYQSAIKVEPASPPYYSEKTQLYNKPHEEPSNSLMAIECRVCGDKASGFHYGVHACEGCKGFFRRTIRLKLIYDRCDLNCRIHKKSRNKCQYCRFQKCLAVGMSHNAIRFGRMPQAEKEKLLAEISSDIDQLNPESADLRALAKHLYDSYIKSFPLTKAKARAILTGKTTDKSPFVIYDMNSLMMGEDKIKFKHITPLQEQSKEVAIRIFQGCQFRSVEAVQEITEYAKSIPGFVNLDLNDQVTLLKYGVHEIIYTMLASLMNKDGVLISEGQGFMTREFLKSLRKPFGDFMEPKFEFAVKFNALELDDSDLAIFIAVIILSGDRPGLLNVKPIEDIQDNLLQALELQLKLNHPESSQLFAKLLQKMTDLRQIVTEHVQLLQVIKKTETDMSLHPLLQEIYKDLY
Assay: OT_PPARg_PPARgSRC1_0480: Odyssey Thera (OT) 8-hour Protein-Complementation Assay for Peroxisome Proliferator-activated Receptor Gamma / SRC-1 Co-activator (AID 2283387; active means hit-call score of the fitted dose curve at least 0.9, where 1 is the maximum;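 further: nuclear to cytoplasmic split Venus YFP fluorescence ratio reporting PPARg SRC-1 interaction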)
Settings: not given
Procedure, shortened: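 Read-out: 488 nm N/C fluorescence ratio from complemented Venus YFP fragments, ≥350 cells per image, gain-of-signal fitted against DMSO baseline. Fusions of PPARg/SRC-1 with IFP1/IFP2 expressed transiently in HEK293T; compounds applied 8 h.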
In the case of `CC(C)Nc1ccc(NC(C)C)c2c1C(=O)c1ccccc1C2=O`, the outcome was “inactive”. For `CCCCC(CC)COC(=O)c1ccc(N(C)C)cc1` (stereo unspecified), the outcome was “inactive”. In the case of `CCCCOC(=O)[C@H](C)O`, the outcome was “inactive”. For `CCc1cc(Cc2cc(CC)c(N)c(CC)c2)cc(CC)c1N`, the outcome was “inactive”. With `CC(C)(C)c1cc(Cc2cc(C(C)(C)C)c(O)c(C(C)(C)C)c2)cc(C(C)(C)C)c1O` the outcome was “inactive”. In the case of `Cc1ccc([N+](=O)[O-])c(C)c1`, the outcome was “inactive”. For `N#Cc1ccccc1O`, the outcome was “inactive”. In the case of `CCOC(OCC)OCC`, the outcome was “inactive”. For `OCC1CCCO1` (stereo unspecified), the outcome was “inactive”. For `CCCCOC(=O)C(C)O` (stereo unspecified), the outcome was “inactive”. For `CCOC(=O)C1CC(=O)C(=C(O)C2CC2)C(=O)C1` (stereo unspecified), the outcome was “inactive”. In the case of `CCN=C1C=CC(=C(c2ccc(N(CC)CC)cc2)c2ccc(N(CC)CC)cc2)c2ccccc21`, the outcome was “inactive”. For `CCCCCCCC/C=C\CCCCCCCC(=O)OCC(O)CO` (stereo unspecified), the outcome was “inactive”. For `CC(C)OC=O`, the outcome was “inactive”. With `F[Si-2](F)(F)(F)(F)F` the outcome was “inactive”.

Target: Peroxisome proliferator-activated receptor gamma (Homo sapiens) (UniProt P37231)
Assay: OT_PPARg_PPARgSRC1_1440: Odyssey Thera (OT) 24-hour Protein-Complementation Assay for Peroxisome Proliferator-activated Receptor Gamma/ SRC-1 Co-activator (AID 2283388; active means hit-call score of the fitted dose curve at least 0.9, where 1 is the maximum;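 further: nuclear to cytoplasmic ratio of reconstituted Venus YFP fluorescence in fixed imaged cells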)
Settings: not given
Procedure, shortened: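 Readout is the 488 nm N/C fluorescence ratio from fixed, Draq5-stained HEK293T cells after 24 h compound exposure. Cells carried transiently transfected PPARg and SRC-1 fused to Venus fragments, transfected 48 h before treatment.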
With `CC(C)Nc1ccc(NC(C)C)c2c1C(=O)c1ccccc1C2=O` the outcome was “inactive”. For `CCCCC(CC)COC(=O)c1ccc(N(C)C)cc1` (stereo unspecified), the outcome was “inactive”. For `CCCCOC(=O)[C@H](C)O`, the outcome was “inactive”. In the case of `CCc1cc(Cc2cc(CC)c(N)c(CC)c2)cc(CC)c1N`, the outcome was “inactive”. In the case of `CC(C)(C)c1cc(Cc2cc(C(C)(C)C)c(O)c(C(C)(C)C)c2)cc(C(C)(C)C)c1O`, the outcome was “inactive”. In the case of `Cc1ccc([N+](=O)[O-])c(C)c1`, the outcome was “inactive”. For `N#Cc1ccccc1O`, the outcome was “inactive”. With `CCOC(OCC)OCC` the outcome was “inactive”. For `OCC1CCCO1` (stereo unspecified), the outcome was “inactive”. For `CCCCOC(=O)C(C)O` (stereo unspecified), the outcome was “inactive”. For `CCOC(=O)C1CC(=O)C(=C(O)C2CC2)C(=O)C1` (stereo unspecified), the outcome was “inactive”. With `CCN=C1C=CC(=C(c2ccc(N(CC)CC)cc2)c2ccc(N(CC)CC)cc2)c2ccccc21` the outcome was “inactive”. In the case of `CCCCCCCC/C=C\CCCCCCCC(=O)OCC(O)CO` (stereo unspecified), the outcome was “inactive”. In the case of `CC(C)OC=O`, the outcome was “inactive”. For `F[Si-2](F)(F)(F)(F)F`, the outcome was “inactive”.

Read-out: not listed separately
Assay: CEETOX_H295R_11DCORT: CeeTox H295R High-throughput Steroidogenesis Assay for 11-Deoxycortisol (11DCORT) (AID 2283432);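 on AC50: 11-deoxycortisol secreted into the medium measured by LC-MS/MS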
Settings: actives raise or lower the signal
Procedure, shortened: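 H295R cells; 10 uM forskolin prestim 48 h; compound in 0.1% DMSO 48 h; media extracted with MTBE; 11-deoxycortisol by LC-MS/MS, 7-point standard curve; gain/loss vs DMSO baseline; viability by MTT in same wells.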
In the case of `Oc1ccc2c(c1)CCC2`, the outcome was “inactive”. For `CCCCC(CC)COC(=O)c1ccc(N(C)C)cc1` (stereo unspecified), the outcome was “inactive”. For `O=c1[nH]cccc1O`, the AC50 was 8.85 µM (active). In the case of `O=C1c2ccccc2C(=O)c2c(Cl)cccc21`, the outcome was “inactive”. In the case of `CCOCOCC`, the outcome was “inactive”. In the case of `N#Cc1ccccc1O`, the outcome was “inactive”. In the case of `Nc1cccnc1N`, the outcome was “inactive”. For `Cc1cccc(C)n1`, the outcome was “inactive”. With `CN1CN(C)CN(C)C1` the outcome was “inactive”. For `OCCC(O)CO` (stereo unspecified), the outcome was “inactive”. With `CC1CCCCC1` the outcome was “inactive”.

Read-out: not listed separately
Assay: CEETOX_H295R_OHPREG: CeeTox H295R High-throughput Steroidogenesis Assay for OH-Pregnenolone (OHPREG) (AID 2283434)
Settings: actives raise or lower the signal
Procedure, shortened: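 H295R, 10 uM forskolin pre-stim 48 h; test chemical 48 h, 0.1% DMSO final. MTBE extraction, reverse-phase C18 HPLC-ESI+ MS/MS of medium. Gain/loss vs DMSO; viability by MTT in same wells.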
With `CCCCC(CC)COC(=O)c1ccc(N(C)C)cc1` (stereo unspecified) the AC50 was 6.35 µM (active). In the case of `O=c1[nH]cccc1O`, the AC50 was 6.71 µM (active). For `O=C1c2ccccc2C(=O)c2c(Cl)cccc21`, the outcome was “inactive”. In the case of `CCOCOCC`, the outcome was “inactive”. With `N#Cc1ccccc1O` the outcome was “inactive”. In the case of `Nc1cccnc1N`, the outcome was “inactive”. In the case of `Cc1cccc(C)n1`, the outcome was “inactive”. For `CN1CN(C)CN(C)C1`, the outcome was “inactive”. In the case of `OCCC(O)CO` (stereo unspecified), the outcome was “inactive”. For `CC1CCCCC1`, the outcome was “inactive”.

Read-out: not listed separately
Assay: CEETOX_H295R_OHPROG: CeeTox H295R High-throughput Steroidogenesis Assay for OH-Progesterone (OHPROG) (AID 2283435);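 on AC50: 17alpha-hydroxyprogesterone secreted into medium measured by HPLC-MS/MS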
Settings: actives raise or lower the signal
Procedure, shortened: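 Steps: seed H295R cells and adhere overnight; stimulate with 10 uM forskolin for 48 h; replace with chemical-containing medium (0.1% DMSO) for 48 h; extract medium with MTBE; quantify 17alpha-hydroxyprogesterone by reverse-phase C18 HPLC-MS/MS against a 7-point curve.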
For `CCCCC(CC)COC(=O)c1ccc(N(C)C)cc1` (stereo unspecified), the AC50 was 6.74 µM (active). In the case of `O=c1[nH]cccc1O`, the AC50 was 8.78 µM (active). For `O=C1c2ccccc2C(=O)c2c(Cl)cccc21`, the outcome was “inactive”. With `CCOCOCC` the outcome was “inactive”. For `N#Cc1ccccc1O`, the AC50 was 30.1 µM (active). With `Nc1cccnc1N` the outcome was “inactive”. With `Cc1cccc(C)n1` the outcome was “inactive”. In the case of `CN1CN(C)CN(C)C1`, the outcome was “inactive”. For `OCCC(O)CO` (stereo unspecified), the outcome was “inactive”. In the case of `CC1CCCCC1`, the outcome was “inactive”.

Read-out: not listed separately
Assay: CEETOX_H295R_CORTISOL: CeeTox H295R High-throughput Steroidogenesis Assay for Cortisol (AID 2283438);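 further: cortisol secreted into medium quantified by LC-MS/MS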
Settings: actives raise or lower the signal
Procedure, shortened: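 Cortisol synthesis by H295R cells is measured 48 h after chemical dosing, following a 48 h stimulation with 10 uM forskolin. Hormone is extracted and quantified by HPLC-MS/MS, and activity is fitted bidirectionally against the DMSO control.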
For `Oc1ccc2c(c1)CCC2`, the outcome was “inactive”. In the case of `CCCCC(CC)COC(=O)c1ccc(N(C)C)cc1` (stereo unspecified), the outcome was “inactive”. With `O=c1[nH]cccc1O` the outcome was “inactive”. For `O=C1c2ccccc2C(=O)c2c(Cl)cccc21`, the outcome was “inactive”. In the case of `CCOCOCC`, the outcome was “inactive”. For `N#Cc1ccccc1O`, the outcome was “inactive”. With `Nc1cccnc1N` the outcome was “inactive”. With `Cc1cccc(C)n1` the outcome was “inactive”. With `CN1CN(C)CN(C)C1` the outcome was “inactive”. In the case of `OCCC(O)CO` (stereo unspecified), the outcome was “inactive”. With `CC1CCCCC1` the outcome was “inactive”.

Read-out: not listed separately
Assay: CEETOX_H295R_DOC: CeeTox H295R High-throughput Steroidogenesis Assay for DOC (AID 2283439)
Settings: actives raise or lower the signal
Procedure, shortened: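 Steps: seed H295R, adhere overnight; 10 uM forskolin 48 h; replace with chemical medium (0.1% DMSO) 48 h; collect medium, MTBE extraction, HPLC-MS/MS for DOC. Viability then checked by MTT; cytotoxic chemicals diluted until viability ≥70%.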
For `Oc1ccc2c(c1)CCC2`, the outcome was “inactive”. With `CCCCC(CC)COC(=O)c1ccc(N(C)C)cc1` (stereo unspecified) the AC50 was 6.74 µM (active). For `O=c1[nH]cccc1O`, the AC50 was 5.07 µM (active). In the case of `O=C1c2ccccc2C(=O)c2c(Cl)cccc21`, the outcome was “inactive”. With `CCOCOCC` the outcome was “inactive”. With `N#Cc1ccccc1O` the AC50 was 77.7 µM (active). In the case of `Nc1cccnc1N`, the outcome was “inactive”. In the case of `Cc1cccc(C)n1`, the outcome was “inactive”. In the case of `CN1CN(C)CN(C)C1`, the outcome was “inactive”. With `OCCC(O)CO` (stereo unspecified) the outcome was “inactive”. With `CC1CCCCC1` the outcome was “inactive”.

Read-out: not listed separately
Assay: CEETOX_H295R_ESTRADIOL: CeeTox H295R High-throughput Steroidogenesis Assay for Estradiol (AID 2283440);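 further: estradiol secreted into medium quantified by LC-MS/MS after dansyl derivatisation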
Settings: actives raise or lower the signal
Procedure, shortened: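 Estradiol in spent medium measured by LC-MS/MS after dansyl chloride derivatisation. Forskolin-primed (10 uM, 48 h) human adrenal H295R cells received test chemical 48 h at 0.1% DMSO; concentrations lowered until MTT viability >/=70%.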
For `Oc1ccc2c(c1)CCC2`, the AC50 was 39.1 µM (active). In the case of `CCCCC(CC)COC(=O)c1ccc(N(C)C)cc1` (stereo unspecified), the outcome was “inactive”. In the case of `O=c1[nH]cccc1O`, the outcome was “inactive”. In the case of `O=C1c2ccccc2C(=O)c2c(Cl)cccc21`, the outcome was “inactive”. In the case of `CCOCOCC`, the outcome was “inactive”. For `Cc1cccc(C)n1`, the outcome was “inactive”. In the case of `CN1CN(C)CN(C)C1`, the outcome was “inactive”. In the case of `CC1CCCCC1`, the outcome was “inactive”.
